PABP1 MLLE inh: inhibitors of PABP1 MLLE–PAM2 peptide binding, primary screen, biochemical, fluorescence polarization, FITC-PAM2, GST-MLLE; hit rate 0.36% among 360,000; inhibition, % at 20 µM; AID 588489, 2011; Polyadenylate-binding protein 1 (Homo sapiens), P11940; in the data active means inhibition above about 35%, passing the limit was not always enough
Target sequence (P11940 whole entry, looked up): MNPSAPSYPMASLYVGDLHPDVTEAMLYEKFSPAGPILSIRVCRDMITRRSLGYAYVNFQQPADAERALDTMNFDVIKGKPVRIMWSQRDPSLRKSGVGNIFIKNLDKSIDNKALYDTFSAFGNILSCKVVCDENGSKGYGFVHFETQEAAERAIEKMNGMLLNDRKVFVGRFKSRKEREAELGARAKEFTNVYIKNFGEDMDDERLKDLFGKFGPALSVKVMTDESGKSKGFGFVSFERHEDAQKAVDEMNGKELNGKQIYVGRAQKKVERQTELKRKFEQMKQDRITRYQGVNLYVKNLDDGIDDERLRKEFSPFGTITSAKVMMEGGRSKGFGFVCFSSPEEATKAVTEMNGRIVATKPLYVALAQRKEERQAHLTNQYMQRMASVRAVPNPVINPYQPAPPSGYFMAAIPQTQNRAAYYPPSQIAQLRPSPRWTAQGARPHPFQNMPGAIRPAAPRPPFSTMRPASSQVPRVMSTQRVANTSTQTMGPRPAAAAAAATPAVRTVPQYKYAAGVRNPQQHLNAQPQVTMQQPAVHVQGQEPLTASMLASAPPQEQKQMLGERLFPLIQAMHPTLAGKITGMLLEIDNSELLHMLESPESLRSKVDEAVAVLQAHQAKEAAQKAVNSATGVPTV
GRK2 inh: compounds blocking aptamer binding on GRK2 – biochemical, human GRK2, bead flow cytometry, HTS, primary screen | Beta-adrenergic receptor kinase 1 (Homo sapiens), P25098 | FAM-aptamer displacement from GRK2 | inhibition of aptamer binding, % at 10 µM | hit rate 0.59% among 330,000 | AID 488847, 2010;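 active means inhibition of aptamer binding above 40%, roughly 3 SD of noise, on plates passing a quality check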;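 further: median bead fluorescence of bound FAM aptamer so fluorescent compounds give negative values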
PERK inh: block of dimerizer-induced PERK translation repression, primary screen, PERK inhibitor project, CHO PERK-DD cells, SEAP luminescence, HTS. CHO PERK-DD fusion, SEAP luminescence translation reporter. inhibition, % at 5.6 µM. hit rate 0.17% among 220,000. Eukaryotic translation initiation factor 2-alpha kinase 3 (Homo sapiens), Q9NZJ5;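 active means inhibition above the mean inhibition of all tested compounds plus 3 SD, set separately per screening campaign, cut at about 2.9% in these data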;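 further: PERK kinase domain activated by AP20187 dimerizer at 100 nM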
eIF4H inh: human eIF4H binding inhibitors, primary screen, translation initiation inhibitor project, biochemical, uHTS, fluorescence polarization. Eukaryotic translation initiation factor 4H (Homo sapiens), Q15056. eIF4H fluorescence polarization binding assay. inhibition, % at 35 µM. hit rate 0.94% among 290,000. AID 2012, 2009;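 further: calls also rest on retests at 20 µM and on dose response follow-up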
PABP FP inh: PABP poly(A) RNA binding inhibitors, primary screen, biochemical, fluorescence polarization, uHTS; Polyadenylate-binding protein 1 (Homo sapiens), P11940; inhibition, % at 35 µM; hit rate 1% among 290,000;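 further: calls also rest on retests at 20 µM and on dose response follow-up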
GRK2 inh confirm: GRK2 aptamer-displacing inhibitors, retest, confirmation, biochemical, cherry pick 1, bead flow cytometry | bead-bound GRK2, FAM-aptamer displacement | shares compounds with GRK2 inh | AID 504451, 2011 | hit rate 4% among 2,000 | aptamer displacement, % at 10 µM;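 active means aptamer displacement above 40%, near three times the noise of non-fluorescent compounds, on plates passing quality checks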;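 further: negative values mostly reflect intrinsic compound fluorescence rather than true enhancement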
Aptamer quench 1: quenches fluorescent RNA aptamer, GRK2 hit artifact; shares compounds with GRK2 inh; Fluorescent RNA aptamer beads, quenching, flow cytometry; hits give high values; fluorescence change (kMESF span), kMESF (test concentration not listed); 110 tested, under 10 active; AID 504521;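 active means compounds whose bead fluorescence drops by more than 37 kMESF across the dose range, marking them as dye quenchers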
FAM quench CP1: counter-screen for GRK2 aptamer inhibitors: fluorescent aptamer quenchers | shares compounds with GRK2 inh | Carboxyfluorescein RNA aptamer on beads, flow cytometry quenching; hits give low values | fluorescence response (% of DMSO), % at 10 µM | 2,000 tested, under 10 active;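 active means compounds that quench the bead-bound fluorescent RNA probe, cutting fluorescence to under half of the solvent control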;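 further: counterscreen run without GRK2 so only probe quenching by compound is measured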
GRK2 confirm 2: GRK2 aptamer-displacing inhibitors, hit retest, confirmation, biochemical, cherry pick 2, bead flow cytometry; shares compounds with GRK2 inh; bead-bound GRK2, FAM-aptamer displacement; inhibition of aptamer binding, % at 10 µM; 360 tested, under 10 active;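 active means inhibition of aptamer binding above 40%, about triple the noise seen with nonglowing compounds, on plates passing quality control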;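 further: negative values mostly come from compounds that fluoresce themselves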
FAM quench CP2: quenches fluorescent RNA aptamer, GRK2 hit artifact; shares compounds with GRK2 inh; carboxyfluorescein RNA aptamer beads, flow cytometry quenching; hits give low values; fluorescence response vs DMSO, % at 10 µM; 360 tested, under 10 active;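 active means response vs DMSO under 50%, meaning signal dropped by over half, treated as fluorescence quencher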;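 further: labelled aptamer on streptavidin beads without GRK2 as a quench counter-screen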
Large screens that a line does not name were inactive (follow-up assays come after a bar, where shown). An excerpt weighted towards active compounds, which were near 1.9% of everything screened. Unless noted, how the calls were made is not given here.

O=c1[nH]nc(Cc2ccc([N+](=O)[O-])cc2)c2ccccc12	GRK2 inh 86 (no result: PERK inh) | GRK2 inh confirm inactive | FAM quench CP1 inactive
C=CCOc1ccccc1CN1CCC(Oc2ccc(C(=O)N3CCCCC3)cc2)CC1	none (no result: PERK inh)
Cc1nnc(NC(=O)c2ccc(Br)o2)s1	GRK2 inh 85.0 (no result: PERK inh) | GRK2 inh confirm inactive | FAM quench CP1 inactive
O=C(c1ccc2c(=O)n(CCc3ccccc3)c(=O)[nH]c2c1)N1CCN(c2ccccc2)CC1	GRK2 inh 88 (no result: PERK inh) | GRK2 inh confirm inactive | FAM quench CP1 inactive
CCCCn1c(N)c(N(CC(C)C)C(=O)c2cccs2)c(=O)[nH]c1=O	none (no result: PERK inh, eIF4H inh, PABP FP inh)
C=C1C2=C(C(=O)N1OC)[C@@H](O)[C@@](C)(O)[C@@H](CCCCC)O2	none (no result: GRK2 inh, PERK inh, eIF4H inh, PABP FP inh)
COc1ccc2nc(NC(=O)CSc3nnnn3C3CCCCC3)sc2c1	GRK2 inh 51.0 | GRK2 inh confirm inactive | FAM quench CP1 inactive
CCOC(=O)N1CCN(C(=O)COC(=O)c2cc(C)ccc2C)CC1	none (no result: PERK inh, eIF4H inh, PABP FP inh)
O=C(O)c1c2c(nc3ccc(S(=O)(=O)N4CCC(C(=O)N5CCCCC5)CC4)cc13)CCCC2	GRK2 inh 84.0 | GRK2 inh confirm inactive | FAM quench CP1 inactive
COc1ccc(-c2cn3c(C)c(C(=O)N4CCN(c5ccccc5F)CC4)sc3n2)cc1	none (no result: PERK inh)
O=C(CSc1nncn1-c1ccccc1)c1c[nH]c2ccccc12	GRK2 inh 51 | GRK2 inh confirm inactive | FAM quench CP1 inactive
CCCCCOc1ccc(/C=c2\sc3nc(=O)c(-c4ccccc4)nn3c2=O)cc1OC	none
CC1=C(C(N)=O)C(c2cccs2)n2ncnc2N1 (stereo not drawn)	none
O=C(CN(Cc1ccc(F)cc1)C(=O)CCC(=O)Nc1ccccn1)NCc1ccco1	GRK2 inh 100 | GRK2 inh confirm inactive | FAM quench CP1 inactive
CCOC(=O)c1nc2sc3c(c2c(=O)[nH]1)CCC(C)C3 (stereo not drawn)	none
COC(=O)c1c2c(nc3ccccc13)CCC2	none
OC[C@@H]1CN(Cc2ccc3c(c2)OCO3)C[C@H](n2cnc3c(NCc4ccncc4)ncnc32)O1	none (no result: GRK2 inh, PERK inh, eIF4H inh, PABP FP inh)
O=C(NCCc1ccc(F)cc1)C1CCCO1 (stereo not drawn)	none (no result: PERK inh)
N/C(=N\OC(=O)c1ccc2c(c1)OCO2)c1cccc([N+](=O)[O-])c1	none
CCOC(=O)Cn1nc2sc3ccccc3n2c(=O)c1=O	none
CCOc1ccc(OCCSc2ccc(S(=O)(=O)N3CCN(C)CC3)cn2)cc1	none (no result: PERK inh, eIF4H inh, PABP FP inh)
CCCN1CCN(C(=O)C2CCN(S(=O)(=O)c3c(C)noc3/C=C/c3ccc(C)cc3)CC2)CC1	GRK2 inh 77 (no result: PERK inh) | GRK2 inh confirm inactive | FAM quench CP1 inactive
CC(C)CNC(=O)CSc1nc2nn(-c3ccccc3)c(=O)c-2c2n1CCCCC2	none | GRK2 inh confirm inactive | FAM quench CP1 inactive
CCC(C)[C@H](NC(=O)N1CC(=O)Nc2ccccc21)C(=O)Nc1nccs1 (stereo partly drawn)	none (no result: PERK inh)
CCC(C)(C)NC(=O)CN(Cc1cccs1)C(=O)CCC(=O)Nc1nccs1	none
Cc1ccccc1CNC(=O)c1[nH]c(C(F)(F)F)nc1-c1ccccc1	none (no result: GRK2 inh, PERK inh, eIF4H inh, PABP FP inh)
COc1ccc(-c2nc3ccc(C)cn3c2CC2CCCCC2)cc1OC	none (no result: GRK2 inh, PERK inh, eIF4H inh, PABP FP inh)
O=C(O)CSc1c(-c2ccccc2)c2cc(Cl)ccc2[nH]c1=O	none
CCCCc1nnc(NC(=O)CSc2nc(O)c(Cc3ccccc3)c(=O)[nH]2)s1	none
O=C(c1ccc(Cl)cc1)n1c(NCc2ccccc2)n[nH]c1=S	GRK2 inh 65.0 | GRK2 inh confirm inactive | FAM quench CP1 inactive
O=C(O)Cc1ccc(-c2ccccc2-c2ccccc2)cc1	GRK2 inh 98 | GRK2 inh confirm inactive | FAM quench CP1 inactive
COc1ccccc1NC(=O)CCS(=O)(=O)c1ccc2c(c1)NC(=O)C(C)S2 (stereo not drawn)	none (no result: PERK inh) | GRK2 confirm 2 inactive | FAM quench CP2 inactive
Cc1oc(-c2cccc(Cl)c2)nc1CS(=O)(=O)CC(=O)NCCCN1CCOCC1	none (no result: PERK inh)
COc1ccc(CCNC(=S)Nc2ccc(OC)cc2)cc1	GRK2 inh 52 | GRK2 inh confirm inactive | FAM quench CP1 inactive
Cc1noc(C)c1COc1ccc(C(=O)O)cc1	none
CCCCn1c(SCC(=O)OCC)nc2c1c(=O)[nH]c(=O)n2C	none
COc1ccc(CCNC(=O)CNS(=O)(=O)c2ccc(F)c(Cl)c2)cc1OC	none (no result: PERK inh)
Nc1nnnn1/N=C/c1ccccc1OCc1ccc(Cl)cc1Cl	none
CC1(C)CC(=O)C2=C(C1)c1c(ccc3ccccc13)NC2c1ccc(OCC(=O)O)cc1 (stereo not drawn)	GRK2 inh 78.0 (no result: PERK inh) | GRK2 inh confirm inactive | FAM quench CP1 inactive
CN(C)S(=O)(=O)c1cccc(COc2ncnc3c(Cl)cc(Cl)cc23)c1	GRK2 inh 90 (no result: PERK inh) | GRK2 inh confirm inactive | FAM quench CP1 inactive
COc1cccc(-c2cc(C(=O)Nc3ccc(OC)c(OC)c3)no2)c1	GRK2 inh 98.0 | GRK2 inh confirm inactive | FAM quench CP1 inactive
Cc1c(NC(=O)c2ccc(C(=O)Nc3c(C)n(C)n(-c4ccccc4)c3=O)cc2)c(=O)n(-c2ccccc2)n1C	none (no result: PERK inh)
